ChEMBL document CHEMBL1157539, “Thousands of chemical starting points for antimalarial lead identification” (Nature, 2010)

Assays:
Type in all cases: functional
Plasmodium falciparum [1] = experiment: GSK_TCMDC: Inhibition of Plasmodium falciparum 3D7 in whole red blood cells, using parasite LDH activity as an index of growth. Test compounds present at 2uM
Plasmodium falciparum [2] = experiment: GSK_TCMDC: Inhibition of Plasmodium falciparum Dd2 in whole red blood cells, using parasite LDH activity as an index of growth. Test compounds present at 2uM
HepG2 = experiment: GSK_TCMDC: Percent inhibition of human HepG2 cell line. Test compounds present at 10uM.

Compound	Inhibition (Plasmodium falciparum [1]) [%]	Inhibition (Plasmodium falciparum [2]) [%]	Inhibition (HepG2) [%]
Br.CC1(C)NC(N)=NC(=N)N1OCCOc1cccc(C(F)(F)F)c1	93	97	67
Oc1ccccc1CN1CCCC(COC(c2ccc(F)cc2)c2ccc(F)cc2)C1 (centres undefined)	97	98	19
NS(=O)(=O)NCCCN1CCN(c2ccccc2)CC1	90	73	2
COc1cc(O)c2c(=O)c(OC)c(-c3cccc(Cl)c3OCC(=O)O)oc2c1OC	100	0	0
Cc1cccc2nc(-c3ccc(-c4ccc(CN5CCN(c6ccncc6)CC5)cc4)cc3)[nH]c12.O=C(O)C(F)(F)F	100	100	98
Cc1ccc2cc(NCCCCCCCCON3C(N)=NC(N)=NC34CCCCC4)ccc2n1	92	80	15
Cc1cccc2nc(-c3ccc(-c4cccc(CN5CCCC(O)C5)c4)s3)[nH]c12.O=C(O)C(F)(F)F (centres undefined)	95	18	13
COc1ccc2nccc(N3CCN(CCNCc4ccc5c(n4)NC(=O)CS5)CC3)c2c1.Cl	97	23	18
